BLM helicase inh – inhibitors of human Bloom syndrome helicase BLM; Potency, µM (doses to about 56.1 µM), without a hit: top-dose activity change, negative = inhibition, usual class: inhibitors; recombinant BLM DNA unwinding, fluorescence dequenching; AID 2528; hit rate 0.2% among 350,000;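 note: plate controls were vehicle for no effect and no enzyme for full effect; nearly all actives have a fitted effect of over 35% in size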
Target sequence (P54132 whole entry, looked up): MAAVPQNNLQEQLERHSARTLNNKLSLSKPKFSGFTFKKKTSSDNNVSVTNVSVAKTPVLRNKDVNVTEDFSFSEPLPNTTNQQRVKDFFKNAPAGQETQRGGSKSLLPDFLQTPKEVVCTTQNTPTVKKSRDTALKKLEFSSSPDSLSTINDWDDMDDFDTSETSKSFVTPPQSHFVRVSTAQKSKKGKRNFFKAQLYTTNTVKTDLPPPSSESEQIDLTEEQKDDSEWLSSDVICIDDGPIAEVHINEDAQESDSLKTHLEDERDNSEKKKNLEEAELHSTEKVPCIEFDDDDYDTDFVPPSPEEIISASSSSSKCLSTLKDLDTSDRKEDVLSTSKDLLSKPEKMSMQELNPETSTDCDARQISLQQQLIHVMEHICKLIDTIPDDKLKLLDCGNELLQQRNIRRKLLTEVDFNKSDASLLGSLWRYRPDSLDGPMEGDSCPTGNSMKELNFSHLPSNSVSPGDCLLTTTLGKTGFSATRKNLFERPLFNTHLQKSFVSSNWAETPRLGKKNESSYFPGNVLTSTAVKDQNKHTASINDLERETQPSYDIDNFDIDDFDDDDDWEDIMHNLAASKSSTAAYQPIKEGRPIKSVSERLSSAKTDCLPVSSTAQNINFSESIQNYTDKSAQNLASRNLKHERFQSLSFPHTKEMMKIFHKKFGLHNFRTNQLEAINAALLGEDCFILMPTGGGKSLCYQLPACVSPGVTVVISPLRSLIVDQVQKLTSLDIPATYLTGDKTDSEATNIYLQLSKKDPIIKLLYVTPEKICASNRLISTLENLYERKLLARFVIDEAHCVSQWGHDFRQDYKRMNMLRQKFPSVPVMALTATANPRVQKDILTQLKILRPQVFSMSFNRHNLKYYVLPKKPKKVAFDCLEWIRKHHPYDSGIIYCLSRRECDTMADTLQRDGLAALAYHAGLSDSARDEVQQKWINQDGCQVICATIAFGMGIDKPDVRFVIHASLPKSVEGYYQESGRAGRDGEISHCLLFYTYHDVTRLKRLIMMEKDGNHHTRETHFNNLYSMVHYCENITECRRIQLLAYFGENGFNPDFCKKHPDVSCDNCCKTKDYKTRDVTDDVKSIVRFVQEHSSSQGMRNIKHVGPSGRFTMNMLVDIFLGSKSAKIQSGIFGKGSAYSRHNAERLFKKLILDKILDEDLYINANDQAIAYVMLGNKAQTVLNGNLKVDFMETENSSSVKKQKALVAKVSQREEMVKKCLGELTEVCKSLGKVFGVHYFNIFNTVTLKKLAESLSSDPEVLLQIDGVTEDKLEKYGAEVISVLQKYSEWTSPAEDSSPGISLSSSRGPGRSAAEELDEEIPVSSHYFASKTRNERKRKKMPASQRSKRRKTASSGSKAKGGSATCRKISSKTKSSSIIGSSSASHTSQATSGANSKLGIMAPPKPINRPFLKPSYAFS
RECQ1 helicase – inhibitors of human RECQ1 DNA helicase. RECQ1 DNA unwinding, red fluorescence kinetic read. Potency, µM (highest dose often 57.3 µM), without a hit: at the top dose activity, negative = inhibition, hits mostly inhibitors. hit rate 0.54% among 240,000;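 note: plate controls were vehicle for no effect and no enzyme for full effect; nearly all actives have a fitted effect of over 30% in size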
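50 nM RECQ1T1 preincubated 15 min with compound in Tris pH 8.0 buffer with MgCl2, DTT, Tween-20 and 2.5 ug/ml poly(dI-dC); started with 200 nM TAMRA/BHQ-2 forked duplex and 2 mM ATP. Unwinding read as fluorescence (525/598 nm), two reads 2 h apart.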
APE1 inh – blocks human APE1 abasic DNA cleavage; P27695; recombinant APE1, TAMRA/BHQ-2 abasic DNA cleavage fluorescence; Potency, µM (highest dose often 65.8 µM), without a hit: at the top dose activity change, negative = inhibition, hits mostly inhibitors; hit rate 0.35% among 350,000; AID 2517;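 note: plate controls were vehicle for no effect and reference inhibitor for full effect; nearly all actives have a fitted effect of over 55% in size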
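Quantitative HTS: incision of a TAMRA/BHQ-2 double-stranded substrate bearing a tetrahydrofuran abasic site by 0.75 nM APE1 raises fluorescence. Substrate 50 nM final, added after 15 min compound preincubation at room temperature; progress as third-minus-first kinetic read difference.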
TRb-SRC2 inh – inhibitors of human thyroid hormone receptor beta-SRC2 interaction; P10828; TRbeta-SRC2 peptide binding, fluorescence polarization; receptor liganded with 1 µM T3; Potency, µM (titrated, usually from 106 µM), without a hit: at the top dose activity change, negative = inhibition, most hits filed as inhibitors; hit rate 0.065% among 280,000; AID 1469;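 note: plate controls were bound peptide for no effect and peptide without receptor for full effect; nearly all actives have a fitted effect of over 50% in size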
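Human TRb LBD (0.6 uM) plus Texas Red-labeled SRC2 peptide (20 nM), 1uM T3, 5% DMSO, 5 hr at ambient temperature. Decreased polarization (555/632 nm) flags inhibition; data normalized to free and bound peptide controls.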
TexasRed fluor – counter-screen for TRb-SRC2 inhibitors: fluorescence interference; TRb/SRC2 Texas Red total fluorescence interference; Potency, µM (series often up to 106 µM), inactives show at the highest dose fluorescence change, negative = quenching; hit rate 0.29% among 280,000; AID 1479; active = well fitted curve in either direction with a large enough effect; inconclusive = small, poorly fitted or top-dose-only effect
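Human TRβ ligand-binding domain (0.6 uM) and Texas Red SRC2 peptide (20 nM) in Tris buffer with 1 uM T3 and 5% DMSO were incubated with pinned compound for 5 hr at ambient temperature. Total fluorescence was computed as S + 2P (555/632 nm).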
GoLoco inh red – RGS12 GoLoco-Gai1 interaction inhibition. P63096. Gai1:RGS12 GoLoco peptide FP, rhodamine, 10 min. Potency, µM (doses to about 61.6 µM), inactives show top-dose activity, negative = inhibition, usual class: inhibitors. hit rate 0.44% among 230,000. AID 880; active = well fitted inhibition curve with a large enough effect, not every such curve was filed as active; inactive = no such curve, though single readings can be large or run the other way; note: nearly all actives have a fitted effect of over 30% in size
* = called active by the depositor; [ ] = remark or other dose. Compounds with a hit are over-represented: about 0.9% of the library has one in this group of screens. Unless noted, calls come from the whole dose curve; as a rule, active = well fitted curve in the direction sought with a large enough effect; inconclusive = small, poorly fitted or top-dose-only effect, or another doubt; inactive = no such curve, though single readings can be large; an effect the other way counts as inactive or inconclusive. Unless noted, % is set by controls: 0 for no effect and ±100 for the full control effect; potency is the fitted concentration of half-maximal effect.

How did Cc1ccc(C(=O)N/N=C/c2ccc(-c3ccccc3[N+](=O)[O-])o2)cn1 do in these assays?
BLM helicase inh: -21%; RECQ1 helicase: -10%; APE1 inh: -1%; TRb-SRC2 inh: inconclusive; TexasRed fluor: 32µM*[quencher]; GoLoco inh red: -4%

How did CC1CCN(c2ccc(-c3cccc(NS(=O)(=O)c4ccc(F)cc4F)c3)nn2)CC1 do in these assays?
BLM helicase inh: -18%; TRb-SRC2 inh: -19%; TexasRed fluor: 8.9µM*[quencher]

What do the screens show for `CCn1c(C)nc2cc(C(=O)N/N=C/c3cccc(OC)c3O)ccc21`?
BLM helicase inh: -20%; RECQ1 helicase: 25%; APE1 inh: 0%; TRb-SRC2 inh: 2%; TexasRed fluor: 1%; GoLoco inh red: 129%

Results for COc1ccc(-n2cc(C(=O)OCc3ccc(F)c(F)c3)c3ccccc3c2=O)cc1 ?
BLM helicase inh: 0%; TRb-SRC2 inh: -21%; TexasRed fluor: 0.079µM*[quencher]

How did N#Cc1cnn(-c2nc(SCc3ccccc3)nc3sc4c(c23)CCCC4)c1N do in these assays?
BLM helicase inh: -7%; RECQ1 helicase: 7.9µM*; APE1 inh: -5%; TRb-SRC2 inh: 10%; TexasRed fluor: 1%; GoLoco inh red: 7%

Results for O=C(O)c1cccc(-n2cccc2/C=C\[N+](=O)[O-])c1 ?
BLM helicase inh: 6%; RECQ1 helicase: -28%; APE1 inh: 13µM*; TRb-SRC2 inh: -1%; TexasRed fluor: -1%; GoLoco inh red: -13%

What do the screens show for `Cc1ccc(CN(C(=O)COc2ccccc2Cl)c2ccccn2)o1`?
BLM helicase inh: -2%; TRb-SRC2 inh: 2%; TexasRed fluor: 7%

How did O=C(NCc1ccccc1Cl)c1cnc(N2CCCCC2)c2ccccc12 do in these assays?
BLM helicase inh: -5%; TRb-SRC2 inh: -15%; TexasRed fluor: 1585µM*[quencher]

Results for CC[N+]1=C(C)C(C)(C)c2cc(C)ccc21 ?
BLM helicase inh: -10%; RECQ1 helicase: 25µM*; APE1 inh: 10µM*; TRb-SRC2 inh: inconclusive; TexasRed fluor: 40µM*[fluorescent]; GoLoco inh red: -39%

How did COc1ccc2c(c1)O[C@@H](c1ccc3c(c1)OCO3)[C@H](OC(=O)N[C@H]1CCCc3ccccc31)C2=O do in these assays?
BLM helicase inh: -2%; RECQ1 helicase: inactive; APE1 inh: 2%; TRb-SRC2 inh: 0%; TexasRed fluor: -2%; GoLoco inh red: 9%

What do the screens show for `CC(=O)Nc1sc2c(c1-c1nc3ccccc3s1)CN(C(C)C)CC2`?
APE1 inh: 12µM*

What do the screens show for `CCOC(=O)C1=C(CN2CCN(c3ccc(OC)cc3)CC2)NC(=O)NC1c1ccc(OC)cc1` (stereo unspecified)?
BLM helicase inh: -4%; TRb-SRC2 inh: -20%; TexasRed fluor: 100µM*[quencher]

How did COc1ccc(-n2c(NC(=O)c3ccco3)c(C#N)c3nc4ccccc4nc32)cc1 do in these assays?
BLM helicase inh: 32µM*; RECQ1 helicase: 17%; APE1 inh: 2%; TRb-SRC2 inh: -11%; TexasRed fluor: -1%; GoLoco inh red: 44%

What do the screens show for `Nc1ccc(N=Nc2ccc(-c3ccc(O)cc3)cc2)c2ccc(S(=O)(=O)O)cc12`?
GoLoco inh red: 6%[14.2 µM]

What do the screens show for `COC(=O)/C(C(C)=O)=C(\C=C\N(C)C)N(C)C`?
BLM helicase inh: -2%; RECQ1 helicase: -2%; APE1 inh: 2%; TRb-SRC2 inh: 12%; TexasRed fluor: -1%; GoLoco inh red: 2%

What do the screens show for `CNC(=O)c1c(NC(=O)Cc2coc3ccc(C)cc23)sc2c1CCCC2`?
BLM helicase inh: -7%; TRb-SRC2 inh: -1%; TexasRed fluor: inconclusive

Results for CCOc1ccc(C2c3[nH]c4ccccc4c3CCN2C(=O)CSc2ccccc2)cc1 (stereo unspecified) ?
BLM helicase inh: -11%; TRb-SRC2 inh: -16%; TexasRed fluor: 2.8µM*[quencher]

Results for CCOc1ccc(OCCN2C(=O)c3ccccc3C2=O)cc1 ?
BLM helicase inh: -4%; APE1 inh: -16%

What do the screens show for `Cc1cccc(N2CCN(C(=O)c3ccc4c(c3)N(Cc3cccc(Cl)c3)C(=O)c3ccccc3S4=O)CC2C)c1` (stereo unspecified)?
BLM helicase inh: -7%; TRb-SRC2 inh: -3%; TexasRed fluor: 0%

Results for O=C(O)CSc1cc(NS(=O)(=O)c2cccc([N+](=O)[O-])c2)c2ccccc2c1O ?
BLM helicase inh: 18µM*; RECQ1 helicase: -15%; APE1 inh: -5%; TRb-SRC2 inh: -13%; TexasRed fluor: -5%; GoLoco inh red: -18%

What do the screens show for `Oc1ccc(Nc2nc(-c3ccccc3)nc3ccccc23)cc1`?
BLM helicase inh: -6%; APE1 inh: -7%

How did COc1ccc(NC(=O)CN(C)C(=O)c2cccc(-n3cccc3)c2)cc1 do in these assays?
APE1 inh: 2.4µM*

Results for O=C1C(Cl)=C(NC2CCc3ccccc32)C(=O)c2ncccc21 (stereo unspecified) ?
BLM helicase inh: 2.5µM*; RECQ1 helicase: 11µM*; APE1 inh: inconclusive; TRb-SRC2 inh: inconclusive; TexasRed fluor: -13%; GoLoco inh red: -7%

What do the screens show for `O=C(O)CN1C(=O)/C(=C/c2ccc(SCc3ccccc3)o2)SC1=S`?
BLM helicase inh: 126%; RECQ1 helicase: 25µM*; APE1 inh: 28µM*; TRb-SRC2 inh: 6%; TexasRed fluor: -9%; GoLoco inh red: 115%

Results for Clc1ccc2c(c1)-c1c(cnc3cc(-c4ccccc4)nn13)CO2 ?
BLM helicase inh: -2%; TRb-SRC2 inh: 2%; TexasRed fluor: -4%

How did Cc1nnc(SCC(=O)Nc2ccc(Br)cc2)[nH]c1=O do in these assays?
BLM helicase inh: -1%; TRb-SRC2 inh: -17%[53 µM]; TexasRed fluor: 45µM*[quencher]

Results for C[C@H](CCC(=O)NCC(=O)O)C1CC[C@H]2[C@H]3C(C[C@H](O)[C@]12C)[C@@]1(C)CC[C@@H](O)C[C@H]1C[C@H]3O (stereo partly specified) ?
RECQ1 helicase: inactive; APE1 inh: -2%; TRb-SRC2 inh: 6%; TexasRed fluor: -2%; GoLoco inh red: 6%

Results for Cc1cc(N)ccc1-n1c(C)ccc1C ?
BLM helicase inh: 0%; RECQ1 helicase: 3%; APE1 inh: -4%; TRb-SRC2 inh: 7.9µM*; TexasRed fluor: 13µM*[fluorescent]; GoLoco inh red: -61%

How did O=c1[nH]c(-[n+]2ccccc2)c(/C=N/N=C(\[O-])c2ccccc2)s1 do in these assays?
BLM helicase inh: -6%; RECQ1 helicase: 13%; APE1 inh: inconclusive; TRb-SRC2 inh: -5%; TexasRed fluor: -1%; GoLoco inh red: 6%

Bioassay records (PubChem)
